# Shown are actives, neighbours in structure and some others; about 1.9% of the full set was active somewhere.
# p47phox inh: p47phox (human) inhibition. AID 1274. P14598. p47phox/p22phox peptide binding, fluorescence polarization, 2 h. inhibition, % at 24.7 µM. actives 0.53% (n = 220,000);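 active means inhibition above about 30%, limit read from the data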;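 further: 0% = p47phox with labelled peptide and 100% = labelled peptide alone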
# Efa HMGR inh: blocks class II HMG-CoA reductase of Enterococcus faecalis; inhibition, % at 10 µM; purified E. faecalis HMGR, NADPH absorbance 340 nm kinetic; actives 0.41% (n = 190,000);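 active means inhibition above a set limit, the median over all tested compounds plus 3 SD, cut at about 9.5% in these data; inconclusive means no clear call, values can overlap the other calls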;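 further: enzyme runs in reverse so mevalonate oxidation gives rising NADPH absorbance; 0% = complete reaction with DMSO and 100% = background rate lacking mevalonate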
# dFosB activator: activators of mouse delta FosB homodimer. purified delta FosB, TAMRA-CDK5 oligo fluorescence polarization; percent of positive-control signal above neutral wells. activation, % at 25 µM. actives 0.99% (n = 340,000);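 active means mean activation above about 17%, with every replicate also reaching it, limit read from the data, passing the limit was not always enough; inconclusive means only one of the two conditions met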
# Target sequence (P13346 whole entry, looked up): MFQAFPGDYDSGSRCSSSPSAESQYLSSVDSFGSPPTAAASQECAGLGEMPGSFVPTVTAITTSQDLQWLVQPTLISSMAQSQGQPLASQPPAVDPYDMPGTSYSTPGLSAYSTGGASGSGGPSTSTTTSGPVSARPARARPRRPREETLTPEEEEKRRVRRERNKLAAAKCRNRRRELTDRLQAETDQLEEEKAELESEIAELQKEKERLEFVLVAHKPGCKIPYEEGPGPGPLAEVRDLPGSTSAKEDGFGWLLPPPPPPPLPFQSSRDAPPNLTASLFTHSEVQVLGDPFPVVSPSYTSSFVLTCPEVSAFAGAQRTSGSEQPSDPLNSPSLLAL
# 14-3-3 Bad PPI: disrupts binding of bovine 14-3-3 zeta to phospho-Bad peptide; actives 0.71% (n = 220,000); P63103; TR-FRET 14-3-3zeta/Dy647-pBad peptide displacement, 1 h; inhibition, % at 21.7 µM; AID 781;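 active means inhibition above about 70%, limit read from the data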;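 further: 0% = full 14-3-3 plus peptide FRET controls and 100% = background without 14-3-3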
# Target sequence (P63103 whole entry, looked up): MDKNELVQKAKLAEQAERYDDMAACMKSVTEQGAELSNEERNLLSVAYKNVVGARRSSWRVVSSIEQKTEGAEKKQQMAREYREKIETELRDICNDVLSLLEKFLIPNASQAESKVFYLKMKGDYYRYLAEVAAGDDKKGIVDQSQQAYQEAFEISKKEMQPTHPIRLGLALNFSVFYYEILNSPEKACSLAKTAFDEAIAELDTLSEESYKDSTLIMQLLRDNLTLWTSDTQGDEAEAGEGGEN
# Numbers without * were called inactive; ? = inconclusive; · = no result shown; [ ] = remark or other dose.
SMILES,p47phox inh,Efa HMGR inh,dFosB activator,14-3-3 Bad PPI
Cc1cc2c(C)nc(N/N=C/c3ccc([N+](=O)[O-])cc3)nc2o1,44*,-5,-2,48
CN(NC(=O)CN1C(=O)c2ccccc2C1=O)C1=NS(=O)(=O)c2ccccc21,0,-3,-2,-1
CC1CCCN(CCOCCOc2ccc(Cl)cc2Br)C1 (stereo not drawn),-12,-3,-8,71*
Cc1ccc(C(=O)NNC2=Nc3cccc4cccc2c34)cc1,-35,-8,3,-2
Cc1cccc(Sc2c([N+](=O)[O-])ncn2C)n1,3,-3,7,-7
COc1cccc(NC(=O)Cn2c(=O)n(-c3cc(OC)c(OC)c(OC)c3)c(=O)c3ccccc32)c1,29,4,6,61
CN1C(=S)N(c2cccnc2)C(=O)/C1=C\c1ccc(N(C)C)cc1,86*,0,0,79*
Cc1nnc(SCCn2c(N3CC(C)CC(C)C3)nc3c2c(=O)n(C)c(=O)n3C)s1 (stereo not drawn),-12,-2,0,-16
CCc1nc(N2CCC3(CC2)OCCO3)c2nnn(Cc3ccccc3)c2n1,-2,1,4,-2
c1ccc(-c2cc(-c3nnc4n3N=C(c3ccc5ccccc5c3)CS4)[nH]n2)cc1,45*,-1,-24,29
COCCn1c(SCC(=O)Nc2ccccc2OC)nc2c([nH]c3ccccc32)c1=O,·,·,5,·
O=C1c2c(O)cc(O)cc2O[C@@]12c1c(cc(O)c3c1O[C@H](c1ccc(O)cc1)[C@@H](O)C3)O[C@@H]2c1ccc(O)cc1,-52,9.6*,0,16
CCc1cccc(NS(=O)(=O)c2ccc3c(c2)oc(=O)n3C)c1,40*,1,-14,2
COCCN(C(=O)COC(=O)/C=C/c1ccc(C(F)(F)F)cc1)c1c(N)n(Cc2ccccc2)c(=O)[nH]c1=O,·,·,6,·
CCn1c(CSc2nccn2C)nc2cc(C(=O)O)ccc21,-5,-4,-55,72*
Cc1cccc(NC(=S)NC(=O)CCc2ccccc2)c1,-5,-6,-12,77*
CCOC(=O)CNC(=O)CN1C(=O)CC(c2ccccc2)S(=O)(=O)c2ccccc21 (stereo not drawn),-6,11*,-7,-1
C[C@H]1[C@H](C)CC[C@]2(C(=O)O)CC[C@]3(C)C(=CC[C@@H]4[C@@]5(C)C[C@@H](O)[C@H](O)C(C)(C)[C@@H]5CC[C@]43C)[C@H]12,23,18*,1,5
NC1=NC[C@@H](Cc2ccc(O)cc2)N1CCc1cccc2ccccc12,7,·,-4,3
Cc1ccc(C(=O)N2CCN(c3ccccn3)CC2)cc1[N+](=O)[O-],4,10*,1,-4
Cc1cccc(-c2ncc(CN3CCN(CC(C)C)C(CCO)C3)cn2)c1 (stereo not drawn),-3,9.6*,-4,1
CC(=O)Nc1ccc(NC(=O)C(C)Sc2nc3ccccc3c(=O)n2Cc2ccco2)cc1 (stereo not drawn),·,·,12,·
O=C(CCn1cnnn1)Nc1ccc(Cl)c(Cl)c1,-7,14*,4,-9
Cc1ccccc1CNC(=O)c1ccccc1NS(C)(=O)=O,-3,-4,-10,22
O=C(CN1CCN(S(=O)(=O)c2cc(C(F)(F)F)ccc2Cl)CC1)N1CCc2ccccc2C1,·,·,-9,·
SMILES,p47phox inh,Efa HMGR inh,dFosB activator,14-3-3 Bad PPI
O=C(N/N=C/c1cccc(O)c1)c1cc(-c2ccc3c(c2)OCO3)n[nH]1,-18,1,41*,1
COc1ccc(NC(=O)c2c[nH]c(=O)n(-c3ccc(C)c(C)c3)c2=O)cc1OC,-7,-1,-20,-1
COc1ccc(C(=O)N2CCC(N3CCN(c4ccccc4)CC3)CC2)cc1,-4,0,-5,89*
O=C(CC1OC(=O)c2ccccc21)Nc1cc(S(=O)(=O)N2CCOCC2)ccc1OCC(F)(F)F (stereo not drawn),·,·,-7,·
Nc1cc2nc[nH]c2cc1N,16,3,10,92*
O=C(c1ccco1)N1CCN(Cc2cc(=O)c(OCc3cccc(F)c3)co2)CC1,·,·,-10,·
CCOC(=O)CSc1ncnc2c1cnn2-c1ccc(Cl)cc1,-2,-3,0,85*
CCOc1ccc(Nc2ccnc3cc(Cl)ccc23)cc1,-7,·,2,2
CCOC(=O)CCc1c(C)c2ccc(OCc3cc([N+](=O)[O-])ccc3OC)cc2oc1=O,-24,-7,-5,-8
CCOc1ccc2nc(S(N)(=O)=O)sc2c1,1,-6,0,-3
C[C@@]12C(=O)Nc3ccc(Br)cc3C(=O)N1[C@H]1c3cc(Cl)ccc3OC[C@@H]1[C@@H]2c1ccccc1,·,·,25*,·
O=C(NCC1OCCCN1S(=O)(=O)c1cc(F)ccc1F)C(=O)NC1CCCCC1 (stereo not drawn),-7,9.6*,-1,-6
COCCCNC(=O)Cn1c(=O)n(Cc2ccc(C(=O)NCCc3ccc(OC)c(OC)c3)cc2)c(=O)c2ccccc21,-9,0,1,0
CCOc1ccc(/C=C2/SC(=S)N(CCC(=O)Nc3ccc(C(=O)O)cc3)C2=O)cc1,·,·,48*,·
O=C(Nc1ccnn1C1CCN(Cc2ccc(F)cc2)CC1)C1CC1,·,·,3,·
COc1ccc(/C=C/C(=O)NC(=S)NNC(=O)c2ccco2)cc1,4,9.8*,-9,-6
C/C(=N\NC(=O)c1ccc(Cl)cc1)c1ccc2[nH]ccc2c1,·,·,-6,·
CN1CCN(c2ccc(NC(=S)NC(=O)c3cccc4c(Cl)cccc34)cc2)CC1,·,·,49*,·
O=C(Nc1ccccc1F)c1c[nH]c(=O)[nH]c1=O,4,·,3,-4
CC(C)(C)c1cc(NS(=O)(=O)c2ccc(Br)s2)no1,·,·,3,·
COc1ccc(NC(=O)C2(c3cccs3)CCOCC2)cc1,-3,-4,3,-6
C#CCOCCOCCOCCNc1nc(N2CCN(C(=O)Cn3cc(CC(C)O)nn3)CC2)nc(N2CCN(C(=O)[C@H](CCCCN)n3cc(CCC(=O)O)nn3)CC2)n1 (stereo partly drawn),-6,-9,-18,72*
CC(=O)N1CCc2cc(S(=O)(=O)N3CCCCCC3)ccc21,·,·,-5,·
O=C(NNS(=O)(=O)c1ccc(Cl)cc1)c1cc(-c2ccccc2)n[nH]1,-28,·,-7,30
COc1cc(/C=C2\SC(=S)N(NS(=O)(=O)c3ccccc3)C2=O)ccc1O,-202,·,21*,-4
SMILES,p47phox inh,Efa HMGR inh,dFosB activator,14-3-3 Bad PPI
Cc1cccc(OCC(=O)Nc2ccc(N3CCCC3)cc2)c1C,5,-4,47*,-6
COc1ccc(-n2c(C)cc(-c3csc(N)n3)c2C)cc1,-19,-1,25*,6
CC(=O)c1cccc(CN2CCC(C(=O)Nc3ccc(Oc4cccnc4)cc3)CC2)c1,·,·,-14,·
CCOC(=O)c1oc2ccc(CNCCO)c(Cl)c2c1C,1,10*,-10,-7
CN1CCN(c2ccc(-c3cccc(NC(=O)COc4ccc(Cl)cc4)c3)nn2)CC1,·,·,-9,·
O=C(CN(Cc1ccco1)C(=O)c1cccc(Cl)c1)Nc1c(Cl)cc(Cl)cc1Cl,-16,-9,15,-9
COc1ccc(OC)c(NS(=O)(=O)Cc2ccccc2)c1,8,-4,·,87*[fluorescence artefact?]
Cc1nc2ccccc2n1CCc1nc2c3ccccc3nc(SCC(=O)NCc3ccco3)n2n1,19,0,6,14
O=C(O)C1CC=CCC1C(=O)NCc1cn2ccccc2n1 (stereo not drawn),-4,-4,-1,11
COc1ccc(N(CC(=O)Nc2cc(C)cc(C)c2)S(=O)(=O)c2ccccc2[N+](=O)[O-])c(OC)c1,-17,9.9*,0,-2
